From PubChem BioAssay AID1159580 (chemical genetic matrix, 2015)
Among all 5,500 compounds or so, about 2,000 (36%) were called active. Not shown: some 18% with an inconclusive outcome. Some of the results follow. Values without a mark were called inactive. Cut-off read from the data, not from the text of the source: active = normalized growth mostly below about 0.91 (no sharp cut-off); inconclusive = no clear call, values can overlap the other calls; inactive = mostly above about 0.92.

Assay: chemical genetic growth profiling, strain panel (AID 1159580);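 note: tested at 20 µM; growth read once vehicle control cultures reached saturation at 30 °C; 1 = growth at the plate median or of vehicle wells; lower values mean less growth of the strain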
Conditions: growth OD
[1] = S. cerevisiae deletion strains, locus YDL101C, strain DUN1, stronger effect = lower value
[2] = S. cerevisiae deletion strains, locus YHR030C, strain SLT2, stronger effect = lower value

Which results are given for `CC(C)(C)c1ccc(-c2cc(N)c(C(N)=O)s2)cc1`?
normalized growth (S. cerevisiae deletion strains, locus YAL013W, strain DEP1, stronger effect = lower value): 0.978; normalized growth (S. cerevisiae deletion strains, locus YBR229C, strain ROT2, stronger effect = lower value): 0.997; normalized growth (S. cerevisiae deletion strains, locus YCL061C, strain MRC1, stronger effect = lower value): 1.01; normalized growth [1]: 1.01; normalized growth (S. cerevisiae deletion strains, locus YDR150W, strain NUM1, stronger effect = lower value): 0.974; normalized growth (S. cerevisiae deletion strains, locus YEL061C, strain CIN8, stronger effect = lower value): 0.967; normalized growth (S. cerevisiae deletion strains, locus YGR078C, strain PAC10, stronger effect = lower value): 1.01; normalized growth [2]: 0.761; normalized growth (S. cerevisiae deletion strains, locus YHR087W, strain rtc3, stronger effect = lower value): 1.02; normalized growth (S. cerevisiae deletion strains, locus YJR043C, strain POL32, stronger effect = lower value): 0.979; normalized growth (S. cerevisiae deletion strains, locus YJR075W, strain HOC1, stronger effect = lower value): 1; normalized growth (S. cerevisiae deletion strains, locus YKL190W, strain CNB1, stronger effect = lower value): 1; normalized growth (S. cerevisiae deletion strains, locus YLR039C, strain RIC1, stronger effect = lower value): 0.93; normalized growth (S. cerevisiae deletion strains, locus YLR058C, strain SHM2 (second series), stronger effect = lower value): 1.01; normalized growth (S. cerevisiae deletion strains, locus YLR085C, strain ARP6, stronger effect = lower value): 0.987; normalized growth (S. cerevisiae deletion strains, locus YLR262C, strain YPT6, stronger effect = lower value): 0.827; normalized growth (S. cerevisiae deletion strains, locus YML094W, strain GIM5, stronger effect = lower value): 1.01; normalized growth (S. cerevisiae deletion strains, locus YMR219W, strain ESC1, stronger effect = lower value): 0.996; normalized growth (S. cerevisiae deletion strains, locus YMR263W, strain SAP30, stronger effect = lower value): 0.967; normalized growth (S. cerevisiae deletion strains, locus YMR307W, strain GAS1, stronger effect = lower value): 0.881; normalized growth (S. cerevisiae deletion strains, locus YNL153C, strain GIM3, stronger effect = lower value): 1; normalized growth (S. cerevisiae deletion strains, locus YNL298W, strain CLA4 (second series), stronger effect = lower value): 0.966; normalized growth (S. cerevisiae deletion strains, locus YNL322C, strain KRE1, stronger effect = lower value): 0.985; normalized growth (S. cerevisiae deletion strains, locus YNR030W, strain Alg12, stronger effect = lower value): 0.942; normalized growth (S. cerevisiae deletion strains, locus YOL006C, strain TOP1, stronger effect = lower value): 0.946; normalized growth (S. cerevisiae deletion strains, locus YPL055C, strain LGE1, stronger effect = lower value): 0.916; normalized growth (S. cerevisiae deletion strains, locus YPL241C, strain CIN2, stronger effect = lower value): 0.983; normalized growth (S. cerevisiae deletion strains, locus YPR135W, strain CTF4, stronger effect = lower value): 0.783; normalized growth (S. cerevisiae strains, strain wild type, stronger effect = lower value): 0.989

For `CC(C)(C)C(=O)c1sc2sc(C(=O)C(C)(C)C)c(N)c2c1N`, which normalized growth (S. cerevisiae deletion strains, locus YAR019C, strain CDC15, stronger effect = lower value) is on record?
The normalized growth was 0.993.

What about the normalized growth (S. cerevisiae deletion strains, locus YBL105C, strain PKC1, stronger effect = lower value) of the same compound?
Its normalized growth is 0.992.

What about the normalized growth (S. cerevisiae deletion strains, locus YBR135W, strain CKS1, stronger effect = lower value) of the same compound?
The normalized growth was 0.984.

What about the normalized growth (S. cerevisiae deletion strains, locus YBR136W, strain MEC1, stronger effect = lower value) of the same compound?
Its normalized growth is 0.984.

What about the normalized growth (S. cerevisiae deletion strains, locus YBR160W, strain CDC28, stronger effect = lower value) of the same compound?
Its normalized growth is 0.994.

And the normalized growth (S. cerevisiae deletion strains, locus YDL017W, strain CDC7, stronger effect = lower value)?
The normalized growth was 0.993.

What about the normalized growth (S. cerevisiae deletion strains, locus YDL028C, strain MPS1, stronger effect = lower value) of the same compound?
The normalized growth was 0.992.

And the normalized growth [1]?
Its normalized growth is 0.981.

And the normalized growth (S. cerevisiae deletion strains, locus YDL108W, strain KIN28, stronger effect = lower value)?
Its normalized growth is 0.989.

And the normalized growth (S. cerevisiae deletion strains, locus YDL132W, strain cdc53, stronger effect = lower value)?
The normalized growth was 0.975.

What about the normalized growth (S. cerevisiae deletion strains, locus YDL214C, strain PRR2, stronger effect = lower value) of the same compound?
Its normalized growth is 0.835.

What about the normalized growth (S. cerevisiae deletion strains, locus YDR052C, strain DBF4, stronger effect = lower value) of the same compound?
Its normalized growth is 0.999.

And the normalized growth (S. cerevisiae deletion strains, locus YDR054C, strain cdc34, stronger effect = lower value)?
The normalized growth was 0.983.

What about the normalized growth (S. cerevisiae deletion strains, locus YDR226W, strain ADK1, stronger effect = lower value) of the same compound?
The normalized growth was 0.976.

And the normalized growth (S. cerevisiae deletion strains, locus YDR477W, strain SNF1, stronger effect = lower value)?
The normalized growth was 0.875.

And the normalized growth (S. cerevisiae deletion strains, locus YER123W, strain YCK3, stronger effect = lower value)?
Its normalized growth is 0.752.

And the normalized growth (S. cerevisiae deletion strains, locus YER133W, strain GLC7, stronger effect = lower value)?
The normalized growth was 0.862.

What about the normalized growth (S. cerevisiae deletion strains, locus YFL009W, strain cdc4, stronger effect = lower value) of the same compound?
The normalized growth was 0.988.

What about the normalized growth (S. cerevisiae deletion strains, locus YFL029C, strain CAK1, stronger effect = lower value) of the same compound?
Its normalized growth is 0.991.

And the normalized growth (S. cerevisiae deletion strains, locus YFR003C, strain YPI1, stronger effect = lower value)?
Its normalized growth is 0.997.

And the normalized growth (S. cerevisiae deletion strains, locus YFR019W, strain FAB1, stronger effect = lower value)?
The normalized growth was 0.47 (active).

And the normalized growth (S. cerevisiae deletion strains, locus YFR028C, strain CDC14, stronger effect = lower value)?
Its normalized growth is 0.982.

What about the normalized growth (S. cerevisiae deletion strains, locus YGR040W, strain KSS1, stronger effect = lower value) of the same compound?
The normalized growth was 0.879.

What about the normalized growth (S. cerevisiae deletion strains, locus YGR052W, strain FMP48, stronger effect = lower value) of the same compound?
Its normalized growth is 0.689.

And the normalized growth (S. cerevisiae deletion strains, locus YGR092W, strain DBF2, stronger effect = lower value)?
The normalized growth was 0.894.

What about the normalized growth [2] of the same compound?
The normalized growth was 0.152 (active).

And the normalized growth (S. cerevisiae deletion strains, locus YHR079C, strain IRE1, stronger effect = lower value)?
The normalized growth was 0.274 (active).

What about the normalized growth (S. cerevisiae deletion strains, locus YHR082C, strain KSP1, stronger effect = lower value) of the same compound?
The normalized growth was 0.62.

What about the normalized growth (S. cerevisiae deletion strains, locus YHR205W, strain SCH9, stronger effect = lower value) of the same compound?
The normalized growth was 0.872.

What about the normalized growth (S. cerevisiae deletion strains, locus YIL147C, strain SLN1, stronger effect = lower value) of the same compound?
Its normalized growth is 0.995.

What about the normalized growth (S. cerevisiae deletion strains, locus YJL095W, strain BCK1, stronger effect = lower value) of the same compound?
Its normalized growth is 0.52.

What about the normalized growth (S. cerevisiae deletion strains, locus YJL128C, strain PBS2, stronger effect = lower value) of the same compound?
The normalized growth was 0.931.

What about the normalized growth (S. cerevisiae deletion strains, locus YJL157C, strain FAR1, stronger effect = lower value) of the same compound?
Its normalized growth is 0.785.

What about the normalized growth (S. cerevisiae deletion strains, locus YJR016C, strain ILV3, stronger effect = lower value) of the same compound?
Its normalized growth is 0.99.

What about the normalized growth (S. cerevisiae deletion strains, locus YJR066W, strain TOR1 (second series), stronger effect = lower value) of the same compound?
The normalized growth was 0.823.

What about the normalized growth (S. cerevisiae deletion strains, locus YJR066W, strain TOR1, stronger effect = lower value) of the same compound?
Its normalized growth is 0.589.

What about the normalized growth (S. cerevisiae deletion strains, locus YKL048C, strain ELM1, stronger effect = lower value) of the same compound?
The normalized growth was 0.983.

And the normalized growth (S. cerevisiae deletion strains, locus YKL067W, strain YNK1, stronger effect = lower value)?
Its normalized growth is 0.902.

What about the normalized growth (S. cerevisiae deletion strains, locus YKL101W, strain HSL1, stronger effect = lower value) of the same compound?
The normalized growth was 0.962.

And the normalized growth (S. cerevisiae deletion strains, locus YKL193C, strain SDS22, stronger effect = lower value)?
The normalized growth was 0.987.

What about the normalized growth (S. cerevisiae deletion strains, locus YKL203C, strain TOR2, stronger effect = lower value) of the same compound?
The normalized growth was 0.936.

What about the normalized growth (S. cerevisiae deletion strains, locus YLR113W, strain HOG1, stronger effect = lower value) of the same compound?
Its normalized growth is 0.663 (active).

And the normalized growth (S. cerevisiae deletion strains, locus YLR133W, strain CKI1, stronger effect = lower value)?
The normalized growth was 0.888.

And the normalized growth (S. cerevisiae deletion strains, locus YLR403W, strain SFP1, stronger effect = lower value)?
The normalized growth was 0.851.

And the normalized growth (S. cerevisiae deletion strains, locus YML070W, strain DAK1, stronger effect = lower value)?
The normalized growth was 0.704.

And the normalized growth (S. cerevisiae deletion strains, locus YMR001C, strain CDC5, stronger effect = lower value)?
Its normalized growth is 0.993.

What about the normalized growth (S. cerevisiae deletion strains, locus YMR205C, strain PFK2 (second series), stronger effect = lower value) of the same compound?
The normalized growth was 0.965.

And the normalized growth (S. cerevisiae deletion strains, locus YMR277W, strain FCP1, stronger effect = lower value)?
Its normalized growth is 0.989.

And the normalized growth (S. cerevisiae deletion strains, locus YNL006W, strain LST8, stronger effect = lower value)?
The normalized growth was 0.999.

What about the normalized growth (S. cerevisiae deletion strains, locus YNL020C, strain ARK1, stronger effect = lower value) of the same compound?
The normalized growth was 0.892.

And the normalized growth (S. cerevisiae deletion strains, locus YNL161W, strain CBK1, stronger effect = lower value)?
The normalized growth was 0.994.

What about the normalized growth (S. cerevisiae deletion strains, locus YNL183C, strain NPR1, stronger effect = lower value) of the same compound?
The normalized growth was 0.855.

What about the normalized growth (S. cerevisiae deletion strains, locus YNL207W, strain RIO2, stronger effect = lower value) of the same compound?
Its normalized growth is 0.989.

What about the normalized growth (S. cerevisiae deletion strains, locus YNL222W, strain SSU72, stronger effect = lower value) of the same compound?
Its normalized growth is 0.993.

And the normalized growth (S. cerevisiae deletion strains, locus YNL307C, strain MCK1 (second series), stronger effect = lower value)?
The normalized growth was 0.97.

What about the normalized growth (S. cerevisiae deletion strains, locus YOL078W, strain AVO1, stronger effect = lower value) of the same compound?
Its normalized growth is 0.987.

And the normalized growth (S. cerevisiae deletion strains, locus YOL136C, strain PFK27, stronger effect = lower value)?
Its normalized growth is 0.6 (active).

What about the normalized growth (S. cerevisiae deletion strains, locus YOR061W, strain CKA2, stronger effect = lower value) of the same compound?
The normalized growth was 0.915.

What about the normalized growth (S. cerevisiae deletion strains, locus YOR119C, strain RIO1, stronger effect = lower value) of the same compound?
Its normalized growth is 1.01.

What about the normalized growth (S. cerevisiae deletion strains, locus YOR231W, strain MKK1, stronger effect = lower value) of the same compound?
Its normalized growth is 0.682.

And the normalized growth (S. cerevisiae deletion strains, locus YOR329C, strain SCD5, stronger effect = lower value)?
Its normalized growth is 0.991.

What about the normalized growth (S. cerevisiae deletion strains, locus YPL031C, strain PHO85, stronger effect = lower value) of the same compound?
Its normalized growth is 0.804.

And the normalized growth (S. cerevisiae deletion strains, locus YPL153C, strain RAD53, stronger effect = lower value)?
The normalized growth was 0.692.

And the normalized growth (S. cerevisiae deletion strains, locus YPL204W, strain HRR25, stronger effect = lower value)?
Its normalized growth is 0.646 (active).

What about the normalized growth (S. cerevisiae deletion strains, locus YPL209C, strain IPL1, stronger effect = lower value) of the same compound?
Its normalized growth is 0.993.

And the normalized growth (S. cerevisiae deletion strains, locus YPL256C, strain CLN2, stronger effect = lower value)?
Its normalized growth is 0.326 (active).

And the normalized growth (S. cerevisiae deletion strains, locus YPR025C, strain CCL1, stronger effect = lower value)?
The normalized growth was 0.991.

What about the normalized growth (S. cerevisiae deletion strains, locus YPR106W, strain ISR1, stronger effect = lower value) of the same compound?
The normalized growth was 0.995.

And the normalized growth (S. cerevisiae deletion strains, locus YPR111W, strain DBF20, stronger effect = lower value)?
The normalized growth was 0.99.

And the normalized growth (S. cerevisiae deletion strains, strain NNK1, stronger effect = lower value)?
Its normalized growth is 0.996.

And the normalized growth (S. cerevisiae deletion strains, strain TSCII, stronger effect = lower value)?
The normalized growth was 0.994.
